Screening data deposited in PubChem BioAssay by National Center for Advancing Translational Sciences (NCATS).
Marburg entry: qHTS for Inhibitors of binding or entry into cells for Marburg Virus. 18,000 compounds, 6.5% hits. Marburg virus pseudotype entry/binding inhibition, cell-based. Potency, µM (highest dose often 49.2 µM), without a hit: at the highest dose activity change, negative = inhibition, hits mostly inhibitors
LASV entry inh: qHTS for Inhibitors of binding or entry into cells for Lassa Virus | Lassa virus pseudotyped entry inhibition, cell-based qHTS | Potency, µM (highest dose often 49.2 µM), inactives show at the highest dose activity change, negative = inhibition, hits mostly inhibitors | 18,000 compounds, 4.1% hits | AID 720533, 2013
* hit, by the source's call; ? = inconclusive; · = not tested or not shown; ! = not active in a repeat; [ ] = another dose, or the depositor's remark. Rows were chosen to be rich in hits. Some 8.6% of all compounds tested hit in one or more screens of this group. The call rests on the fitted dose curve; tested in HEK293 cells. On the % scale 0 is the no-effect control and ±100 the full control effect; potency means the concentration at half of the fitted maximal effect.

SMILES | Marburg entry | LASV entry inh
COc1cccc2c1C1(CCCCC1)CC2NC(=O)C(F)(F)F (centres undefined) | -14.5%[8.59 µM] | -10.8%[8.59 µM]
CC(=Nc1ccc(S(N)(=O)=O)cc1)c1c(O)[nH]c2ccccc12 | 91.0% | 94.6%
O=S1(=O)CCSCCN1Cc1ccccc1Br | 19.0% | 23.5%
Nc1nc(-c2nn(Cc3ccccc3F)c3ncccc23)ncc1C1CC1 | 0.562µM* | 0.891µM*
C(#C[C@@H]1C=C[C@H]2OC(c3ccccc3)OC[C@H]2O1)c1ccccc1 (some centres undefined) | 15.5%[8.59 µM] | 1.9%[8.59 µM]
FC(F)(F)c1cc(CO[C@H]2CCCN[C@H]2c2ccccc2)cc(C(F)(F)F)c1 | 10µM* | 25.1µM*
CC(=O)OC[C@H]1O[C@H](CC=NOCC[C@@H]2C=C[C@@H](OC(C)=O)[C@@H](COC(C)=O)O2)C=C[C@@H]1OC(C)=O | 10.3%[8.59 µM] | -0.8%[8.59 µM]
COC(=O)C1=C(C(=O)OC)[C@@H]2N(CC=C(C)C)c3ccccc3[C@@]23CCC(=O)N(CCc2ccccn2)C3=N1 | 12.0%[8.59 µM] | -28.4%[8.59 µM]
NC(=O)c1cc(-c2ccc(F)cc2)cc(-c2ccncc2)c1N | ? | -26.5%
CCc1cc(OC)c(C[C@H](C)N)cc1OC | ? | -12.9%[107 µM]
O=C(O)c1cc2ccccc2[nH]1 | 3.5% | -0.1%
CC[C@@H](C(=O)O)[C@@H]1O[C@@H]([C@@H](C)[C@H](O)[C@H](C)C(=O)[C@H](CC)[C@H]2O[C@]3(C=C[C@@H](O)[C@]4(CC[C@@](C)([C@H]5CC[C@](O)(CC)[C@H](C)O5)O4)O3)[C@H](C)C[C@@H]2C)[C@@H](C)C[C@@H]1C | 6.31µM* | 1µM*
O=C(CCCN1CCC(n2c(=O)[nH]c3ccccc32)CC1)c1ccc(F)cc1 | 8.5%[17.8 µM] | -18.5%[17.8 µM]
COC(=O)N[C@@H](c1ccccc1)[C@]1(C(C)=O)CCCC1=O | -4.1%[8.59 µM] | 10.3%[8.59 µM]
O=C1NC(=O)C(N2CCc3ccccc32)=C1c1ccc(Cl)cc1 | ? | -18.4%
C=C1C(O)C2OC3(CCC(/C=C/C(C)C4CC(C)=CC5(OC(CC(C)(O)C(=O)O)CCC5O)O4)O3)CCC2OC1C(O)CC(C)C1OC2(CCCCO2)CCC1C (centres undefined) | 0.146µM* | ?
COC(=O)c1ccccc1O | -10.5% | -6.3%
COc1ccc(C(=O)Nc2ccccc2CCC2CCCCN2C)cc1 (centres undefined) | ? | 1.5%
C#CC[C@@]1(C(=O)OC)C=C[C@@H](C)[C@H](c2ccccc2Br)N1C(=O)C(F)(F)F | -2.1%[8.59 µM] | 12.5%[8.59 µM]
Clc1ccc2nc(-c3ccccc3)[nH]c2c1 | 16.6% | 8.4%
C#C[C@]1(O)CC[C@H]2[C@@H]3CCC4=CCCC[C@@H]4[C@H]3C(=C)C[C@@]21CC | -11.5% | -26.1%
C=C1C(=O)O[C@H]2[C@H]1CC/C(C)=C\CC[C@@]1(C)O[C@@H]21 | 14.1µM* | 7.94µM*
CC1(C)OC2CC(=O)OCC23C1CC(=O)C1(C)C3CC[C@@]2(C)[C@H](c3ccoc3)OC(=O)C3OC312 (some centres undefined) | 1.8% | -11.9%
FC(F)(F)c1cc(NC(=S)NC(c2ccccc2)c2ccccc2)cc(C(F)(F)F)c1 | ? | -43.6%
O=C(OCc1cn([C@H]2CN(C(=O)c3cccs3)[C@@H](c3ccc(Cl)cc3)C[C@H]2O)nn1)c1ccccc1 | -8.9% | -12.3%
SMILES | Marburg entry | LASV entry inh
CS(=O)(=O)CCNCc1nc(-c2ccc3ncnc(Nc4ccc(OCc5cccc(C(F)(F)F)c5)cc4)c3c2)cs1 | -16.2% | -17.6%
C=C1C(=O)O[C@@H]2C3OC3(C)CC/C=C(\C)CC[C@@H]12 (some centres undefined) | -16.1% | -21.6%
C=CCOC(=O)C(C(C)=O)[C@@H](NC(=O)OC)c1cccc(C)c1 (some centres undefined) | ? | -17.5%[8.59 µM]
COc1ccc([C@@H]2Sc3ccccc3N(CCN(C)C)C(=O)[C@@H]2OC(C)=O)cc1 | 28.2µM* | 4.47µM*
CCCCCCN1C[C@@H](O)[C@H](n2cc(COC(=O)c3ccccc3)nn2)C[C@H]1c1ccccc1 | -22.9% | 6.7%
OCCOCCN1CCN(Cc2cccc(Oc3ccccc3)c2)CC1 | -27.9% | -0.5%
CCCCCC(=O)N1C[C@@H](n2cc(-c3ccc(F)cc3)nn2)[C@H](O)C[C@H]1c1ccc(OC)cc1 | -35.3% | ·
CC=COC(=O)N[C@@H](c1ccccc1)[C@]1(C(=O)OC)CCCC1=O | ? | 5.3%[8.59 µM]
C#CCCCON=C1C[C@@H](O)[C@H](O)[C@H]2[C@@H]3C(=O)N(Cc4ccc5c(c4)OCO5)C(=O)[C@@H]3CC[C@H]12 | ? | 2.8%[8.59 µM]
C[N+]1(C)[C@@H]2CC[C@H]1CC(OC(=O)c1c[nH]c3ccccc13)C2 (some centres undefined) | 6.1% | -7.8%
CCN(CC)CCNC(=O)COc1ccc(Cl)cc1 | -28.1% | 4.1%
COC(=O)CC=C[C@@H](C)[C@@H](Cc1ccccc1Br)OC | -3.5%[8.59 µM] | ·
COc1ccc(COc2cc(-c3cccc(OC)c3)nc3ccc(NC(=O)c4ccccc4)cc23)cc1 | ? | 10µM*
OCCOCCN1CCN([C@@H](c2ccccc2)c2ccc(Cl)cc2)CC1 | ? | -10.7%[17.8 µM]
O=C(Nc1ccc(Br)cc1)c1cccc(S(=O)(=O)Nc2ccc(Br)cc2)c1 | ? | 22.4µM*
C=C(C)CCCN1C=C(C(=O)OCC)C(c2ccccc2)NC1=O (centres undefined) | -13.9%[8.59 µM] | ·
COC(=O)[C@@H]1CC[C@H](C)[C@@H](c2ccc(C)cc2)N1C(=O)c1ccc(C=NOC[C@H]2O[C@H](c3ccccc3)C=C[C@H]2Oc2ccc(OC)cc2)cc1 | -6.6%[8.59 µM] | -22.2%[8.59 µM]
CN1CC(CNC(=O)OCc2ccccc2)CC2c3cccc4c3c(cn4C)CC21 (centres undefined) | 10µM* | ?
CN(C)CCNC(=O)Nc1ccc(N(C)c2ccnc(Nc3ccc(CS(C)(=O)=O)cc3)n2)cc1 | -45.4% | 60.4%
O=[N+]([O-])c1ccc2c(c1)S(=O)(=O)C=C2 | 6.31µM* | 11.2µM*
CCCCCCCCCCCCCCCCOCCOCCOCCOCCOCCOCCOCCOCCOCCOCCOCCOCCOCCOCCOCCOCCOCCOCCOCCOCCO | ? | 15.8µM*
c1nc(NC2CCNCC2)c2cc(-c3ccc4c(c3)OCO4)ccc2n1 | ? | -4.7%
C/C=C(/C)C(=O)O[C@H]1C(C)=C2[C@H]([C@@H]1OC(=O)CCCCCCC)[C@@](C)(OC(C)=O)C[C@H](OC(=O)CCC)[C@@]1(O)[C@H]2OC(=O)[C@@]1(C)O | 22.4µM* | 44.7µM*
C[C@@H]1OC(OC2CC[C@@]3(C)C(CC[C@@]4(C)C3CC=C3C5CC(C)(C)CC[C@]5(C(=O)OC5OCC(O)[C@@H](O)[C@@H]5OC5O[C@@H](C)[C@H](O[C@H]6OC(CO)C(O)C(O)C6O)C(O)C5O)C(O)C[C@@]34C)C2(C)C)C(O)C(O)[C@H]1OC1OCC(O)C(O)[C@H]1O (some centres undefined) | ? | 11.2µM*
CC1=CC[C@@H](C)O[C@@]2(C1)C(=O)Nc1cccc(Br)c12 | -15.4%[8.59 µM] | 59.9%[8.59 µM]
COCCN1C(=O)NC(c2cccc(C(F)(F)F)c2)C(C(C)=O)=C1C (centres undefined) | 11.2%[8.59 µM] | -23.9%[8.59 µM]
Cc1ccsc1C(=CCCN1CCC[C@@H](C(=O)O)C1)c1sccc1C | 10.5% | -1.6%
NC(=O)c1sc(-n2cnc3ccccc32)cc1OCc1ccccc1Br | 15.8µM* | ·
CC(C)NCC(O)COc1ccccc1-n1cccc1 (centres undefined) | ? | 3.9%
Cc1cc(-c2ccco2)cc(C)c1C=Cc1cncc(-c2nn[nH]n2)c1 | ? | -11.7%
